Potency and affinity values are given separately.
These compounds were tested on Escherichia coli. Conditions: Concentration 32 ug.mL-1;; ASSAY_TEST Inhibition of Bacterial Growth; detection method Absorption (OD600); MEDIA CAMHB; plate type 384well; NBS; CORNING #3640; time 18 hr.

Compound | Inhibition [%]
C=Cc1ccc(CN(c2cccc(Cl)c2)S(=O)(=O)c2cccn3c(C)nnc23)cc1 | -14.37
Cc1nnc2ccc(S(=O)(=O)N(Cc3ccccc3Cl)c3ccc(F)cc3)cn12 | -4.95
COc1ccccc1NC(=O)Cn1nc2c(SCc3ccc(Cl)cc3)nccn2c1=O | -8
Cc1oc(-c2ccccc2)nc1CSc1nc2ccccc2n2c(C)nnc12 | 4.8
COc1ccc(NC(=O)Cn2nc3nc(N4CCOCC4)ccn3c2=O)cc1Cl | -5.98
CCc1cccc(NC(=O)Cn2nc3ccc(SC(C)(C)C)nn3c2=O)c1 | -1.32
COc1cccc(NC(=O)Cn2nc3ccc(-c4ccc(Cl)cc4)nn3c2=O)c1 | -11.86
Cc1cccc(C)c1NC(=O)Cn1nc2c3c4c(sc3ncn2c1=O)CCCC4 | -3.38
Cc1ccc(NC(=O)Cn2nc3c(Oc4ccccc4)nccn3c2=O)c(Br)c1 | -7.68
CCCCn1c(=O)c2sccc2n2c(=O)n(CC(=O)c3ccc(C)cc3C)nc12 | -4.86
O=c1c2sccc2n2c(SCc3cccc(C(F)(F)F)c3)nnc2n1Cc1cccs1 | -11.21
CCCCOc1ccc(-c2cc3c4nnc(SCC(=O)Nc5c(C)cccc5CC)n4ccn3n2)cc1 | -38.25
COc1ccc(NC(=O)c2ccc3nn(CC(=O)Nc4ccc(C(F)(F)F)cc4)c(=O)n3c2)cc1 | -5.89
CCc1nnc2c(=O)n(CC(=O)Nc3ccc(NC(C)=O)cc3)c3ccccc3n12 | -3.04
COc1ccc(NC(=O)Cn2nc3c(N4CC(C)CC(C)C4)nccn3c2=O)c(OC)c1 (stereo not given) | 1.24

Reference: ChEMBL document CHEMBL4513146, “CO-ADD screening of Karazin Kharkiv National University (Ukraine) compounds”
